Most compounds without a hit are left out; they make up all but 32% or so of the library.
CYP2C19 act = cytochrome P450 2C19 (human) activation; P33261; recombinant CYP2C19, luciferin-H EGE luminescence; stronger effect = higher value; 0 = fully inhibited enzyme, 1 = untreated enzyme; activation factor at 5 µM; 96,000 tested, under 10 active;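 active = activation factor of at least 2 at 5 µM in the primary screen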;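 note: 0 = wells with 2.5 mM tranylcypromine and 1 = vehicle-only wells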
Target sequence (P33261 whole entry, looked up): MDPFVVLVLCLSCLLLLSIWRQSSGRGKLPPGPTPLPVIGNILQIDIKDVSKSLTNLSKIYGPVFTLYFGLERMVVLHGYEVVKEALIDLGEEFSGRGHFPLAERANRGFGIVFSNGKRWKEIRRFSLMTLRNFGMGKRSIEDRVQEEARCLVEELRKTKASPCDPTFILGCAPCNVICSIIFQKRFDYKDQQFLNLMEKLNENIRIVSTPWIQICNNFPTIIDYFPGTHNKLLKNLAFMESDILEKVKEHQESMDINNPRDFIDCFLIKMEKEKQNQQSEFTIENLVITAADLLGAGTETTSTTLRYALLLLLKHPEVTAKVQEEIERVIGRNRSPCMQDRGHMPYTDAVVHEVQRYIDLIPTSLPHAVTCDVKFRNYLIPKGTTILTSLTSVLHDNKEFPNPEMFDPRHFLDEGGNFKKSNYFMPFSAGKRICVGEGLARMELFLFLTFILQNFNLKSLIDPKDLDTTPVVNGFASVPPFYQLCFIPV
PostGolgi ctrl = growth of the yeast control strain, post-Golgi counter-screen; efflux-deficient yeast background strain, growth absorbance A615, 16 h; inhibition, % at 10 µM; 5% of 98,000 active
CYP2C9 act = increases human cytochrome P450 2C9 activity; P11712; recombinant CYP2C9, luciferin-H conversion, luminescence; stronger effect = higher value; factor 1 = untreated enzyme, 0 = blocked; activation factor at 5 µM; 1.4% of 96,000 active;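 active = activation factor of 2 or more for CYP2C9 at a 5 µM dose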;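 note: 0 = sulfaphenazole-blocked wells and 1 = vehicle-only wells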
PostGolgi yeast = growth inhibition of a yeast mutant, post-Golgi transport screen; post-Golgi transport phenotypic cell assay; inhibition, % at 10 µM; 0.9% of 98,000 active;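 note: yeast cells grown in 1536-well plates; yeast grown about 18 h at 30C before absorbance read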
CYP2C9 inhib = human CYP2C9 inhibition; P11712; CYP2C9 Supersomes, luciferin-H conversion, luminescence; inhibition, % at 5 µM; 20% of 96,000 active; AID 777;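 active = blocking of liver enzyme CYP2C9 beyond about 50% at 5 µM, limit read from the data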
CYP2C19 inh = blocks human cytochrome P450 2C19; CYP2C19 Supersomes, luciferin-H EGE luminescence, 30 min; inhibition, % at 5 µM; 21% of 96,000 active; AID 778;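 active = CYP2C19 inhibition above a set limit at 5 µM in the primary screen, cut at about 50% in these data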;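 note: plate controls were negative control wells for no effect and 2.5 mM tranylcypromine positive control for full effect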
The depositor's hits bear a star; . = no result given. Cut-off read from the data, not from the text of the source, unless noted: active = inhibition above about 30%; inactive = the rest.

SMILES | CYP2C19 act | PostGolgi ctrl | CYP2C9 act | PostGolgi yeast | CYP2C9 inhib | CYP2C19 inh
CCn1nc(C)c(NC(=O)c2cc(Br)ccc2Cl)c1C | 1.1 | 7 | 1.2 | 7 | -20 | -5
O=C1/C(=C\c2cccnc2)SC(=S)N1C1CCS(=O)(=O)C1 (stereo not drawn) | 1.1 | 9 | 0.6 | 6 | 41 | -9
Cc1cc(C)n(-c2nnc(C)n2NS(C)(=O)=O)n1 | 1.1 | 7 | 1.2 | 2 | -25 | -7
c1ccc(-c2ccc(-c3nc(-c4cccnc4)no3)cc2)cc1 | 0.9 | -8 | 0.9 | 2 | 6 | 14
CCOC(=O)CSc1nnc2n(Cc3ccccc3)c(=O)c3c4c(sc3n12)CCC4 | 0.8 | 22 | 0.6 | -6 | 37 | 17
COc1ccc(OC)c2c1sc(=NC(=O)c1cccc(N3C(=O)CCC3=O)c1)n2C | 1 | 31* | 1 | -11 | -2 | 1
COc1ccccc1-n1c(CNc2c(C)cccc2C)nnc1SCC(=O)N1CCOCC1 | 1 | 7 | 1.1 | 5 | -5 | 1
CCC(=O)NC(C)C(c1cccs1)N1CCN(Cc2ccccc2)CC1 (stereo not drawn) | 1 | 9 | 0.7 | 6 | 30 | -4
CC(=O)C1=C(O)C(=O)N(C)C1c1ccccc1F (stereo not drawn) | 1 | -4 | 1 | 2 | 4 | 0
CC(O)CCc1nc2ccc(C(=O)O)cc2[nH]1 (stereo not drawn) | 1.1 | 2 | 1.1 | 10 | -8 | -5
CCOC(=O)C1CCCN(C(=O)Cn2cccc2C(=O)c2ccccc2)C1 (stereo not drawn) | 0.8 | 31* | 0.8 | 6 | 22 | 25
COc1ccc(OC)c(C(c2nnnn2Cc2ccccc2)N2CCN(C3CCCCC3)CC2)c1 (stereo not drawn) | 1 | -5 | 0.9 | 6 | 8 | 1
COc1ccc(-n2c(SCC(N)=O)nnc2-c2ccccc2F)cc1 | . | -1 | . | -1 | . | .
O=C(COC(=O)C12CC3CC(CC(C3)C1)C2)NCCc1ccccc1 | 0.5 | 40* | 0.1 | -2 | 85* | 53*
CCOc1ccccc1NC(=O)NC1CCN(CC(=O)Nc2ccc3c(c2)OCCO3)CC1 | 0.4 | 0 | 0.6 | 3 | 36 | 59*
O=C(Oc1nsnc1N1CCOCC1)N(c1ccccc1)c1ccccc1 | 0.6 | 30* | 0.5 | 15 | 45 | 37
CCOc1ccc(S(=O)(=O)NCCN2CCOCC2)c2ccccc12 | 0.2 | 7 | 1.2 | -14 | -24 | 76*
Cc1ccnc(Nc2nc(-c3c(C)nc4sccn34)cs2)c1 | 0.7 | 14 | 0.8 | 5 | 25 | 26
COn1cnnc1-c1ccccc1 | 0.7 | 0 | 0.9 | -6 | 5 | 25
Cc1cccc(N2CCCC2=Nc2ccc(Br)cc2C#N)c1 | 1 | 7 | 0.9 | -9 | 6 | 2
COc1ccc2c(CC(=O)OCC(=O)Nc3ccc4c(c3)OCO4)coc2c1 | 0.8 | 2 | 0.6 | 8 | 38 | 16
O=C(Cc1ccc(Cl)cc1)Nc1ccccc1N1CCOCC1 | 0.2 | 6 | 0.6 | 11 | 41 | 84*
CCOC(=O)CNC(=O)c1sc(NC(=O)c2cccc(F)c2)nc1C | 1.1 | 35* | 0.8 | -2 | 22 | -5
CCOC(=O)c1ccccc1NC(=O)c1ccccc1N(C)S(C)(=O)=O | 0.2 | 17 | 0.6 | -10 | 43 | 76*
O=C(CN(Cc1cccs1)C(=O)CNS(=O)(=O)c1ccc(Cl)cc1)NCc1ccco1 | 0.6 | 27 | 0.7 | 21 | 28 | 38
SMILES | CYP2C19 act | PostGolgi ctrl | CYP2C9 act | PostGolgi yeast | CYP2C9 inhib | CYP2C19 inh
Nc1nc(OCC(F)(F)F)cc(Oc2ccccc2F)n1 | 0.4 | 11 | 0.9 | 1 | 14 | 59*
CCOc1cc(S(=O)(=O)N2CC=C(c3ccc(F)cc3)CC2)c(OCC)cc1-n1cnnn1 | 0.9 | 101* | 0.1 | 0 | 93* | 11
CCCC1=C(C(=O)OCC)C(c2ccccc2OCC)NC(=O)N1C (stereo not drawn) | 0.2 | 17 | 0.2 | 2 | 81* | 81*
COC(=O)c1cc(NCc2ccc3c(c2)OCO3)ccc1N1CCOCC1 | 0.2 | 7 | 0.5 | -8 | 52* | 77*
CC1(C)CC(c2csc(N)n2)CCO1 (stereo not drawn) | 1.1 | 0 | 0.8 | 9 | 16 | -8
CCCOc1ccccc1Cn1c(=O)oc2ccc(C)cc21 | 0 | 22 | 0.2 | -1 | 84* | 96*
O=C(NCc1ccc2c(c1)OCO2)c1ccc(COc2cc(Cl)ccc2Cl)o1 | 0.4 | 15 | 0.1 | -7 | 94* | 57*
Cc1ccc2nc3c(cc2c1)CN(Cc1ccco1)C(=NCC1CCCO1)S3 (stereo not drawn) | 0.5 | 43* | 0.2 | -1 | 79* | 52*
COc1ccc(N2CCN(C(=O)Cc3ccc(-n4c(=O)[nH]c5ccccc5c4=O)cc3)CC2)cc1 | . | 2 | . | 0 | . | .
COc1cccc(NC(=O)CN(c2cccc(F)c2)S(C)(=O)=O)c1 | 0.7 | 22 | 0.7 | -7 | 30 | 26
Cc1ccccc1NC(=O)COc1nsnc1N1CCOCC1 | 0.4 | 5 | 0.9 | -3 | 15 | 60*
CC(NC(=O)CCc1ccc(S(=O)(=O)NC2CCCCC2)cc1)c1ccccc1 (stereo not drawn) | 0 | -10 | 0.2 | -5 | 79* | 96*
CCOc1ccc(C2=Nn3cnnc3SC2)cc1 | 0 | 22 | 0.7 | -6 | 27 | 95*
O=C1C=C(NCC2CCCO2)CC(c2ccccc2)C1 (stereo not drawn) | 0.3 | 12 | 1 | 24 | -3 | 73*
Cc1ccc2c(SCC(=O)NCc3ccco3)nc(-c3ccc(F)cc3)nc2c1 | 0.7 | 5 | 0.1 | -2 | 89* | 28
O=C(Nc1ncccc1Cl)C1COc2ccccc2O1 (stereo not drawn) | 0.5 | 5 | 1.1 | 19 | -9 | 46
Cc1ccc(NC(=O)NC2CCCN2S(=O)(=O)c2ccc(Cl)cc2)cc1 (stereo not drawn) | 0.3 | 33* | 0.1 | -8 | 87* | 73*
CCOC(=O)c1ccccc1NC(=O)CN(c1ccccc1OCC)S(C)(=O)=O | 0.9 | 0 | 0.9 | 4 | 13 | 9
CCC(=O)Nc1ccc(S(=O)(=O)NCCc2ccccc2)cc1 | 0.2 | 1 | 0.6 | -7 | 35 | 75*
Cc1ccc(C(C)NC(=O)c2ccco2)cc1C (stereo not drawn) | 0.5 | 6 | 2.2* | 8 | -120 | 48
Clc1ccc(C(c2nnnn2C2CCCC2)N2CCSCC2)cc1 (stereo not drawn) | 0.4 | 13 | 0.2 | -4 | 79* | 63*
Cc1cccc(S(=O)(=O)Nc2nc3ccccc3nc2NCc2ccco2)c1 | 0.7 | 14 | 0 | -2 | 95* | 26
CCOc1ccccc1NC(=O)CSc1ncnc2c1oc1ccccc12 | 1 | 26 | 0.1 | 13 | 85* | 4
